Experimental data published in PubChem BioAssay AID504862 (Sanford-Burnham Center for Chemical Genomics, 2011).
The other results are listed elsewhere or left out. The source made the active and inactive calls.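 Rule for the calls: active = average inhibition reaching 50% or more with the compound at 20 µM; inactive = the rest.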

What follows are compounds tested on diaphorase (Clostridium kluyveri) (assay: C. kluyveri diaphorase inhibition, resazurin coupling – biochemical, fluorescence intensity, 10 µM NADPH, counter-screen for P. falciparum G6PD inhibitor project, confirmation (AID 504862;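 note: resorufin red fluorescence formed as diaphorase reduces resazurin using NADPH; 0% = DMSO with enzyme and 100% = DMSO without enzyme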)). Settings: diaphorase-coupled resazurin reduction, NADPH 10 uM, at 20 µM, hits give high values.

| Compound | inhibition |
| --- | --- |
| COc1cccc(C(=O)Nc2nnc(S(=O)(=O)N3CCOCC3)s2)c1 | 69.5% (active) |
| Cc1ccnc(-n2sc3ccccc3c2=O)n1 | -36% (inactive) |
| COc1cccc(C(=O)Nc2nnc(S(=O)(=O)N(C)c3ccccc3)s2)c1 | 89.1% (active) |
| COc1ccc(OCc2nnc3n2N=C(c2ccccc2)C(CC(=O)O)S3)cc1 (stereo unspecified) | -3.99% (inactive) |
| O=C(Nc1nnc(S(=O)(=O)N2CCOCC2)s1)c1cccc(Br)c1 | 56.5% (active) |
| CC(C)(C)NC(=O)COc1ccc(CNc2ccc3[nH]c(=O)[nH]c3c2)cc1 | 27.4% (inactive) |
| COc1ccc(CC(=O)NCC(=O)N/N=C/c2cc(Br)ccc2OC)cc1 | 87.8% (active) |
| O=C1C=CC(=O)N1c1ccc(N2CCCCC2)cc1 | -20% (inactive) |
| COc1ccc(CCn2c(NN=C3CCCC3)nc3c2c(=O)[nH]c(=O)n3C)cc1 | 7.63% (inactive) |
| CCSc1nnc(NC(=O)c2ccc(C)cc2)s1 | 61.9% (active) |
| c1ccc(-c2cn3c(n2)CCc2ccc4cccnc4c2-3)cc1 | 10.4% (inactive) |
| COc1cccc(C(=O)Nc2nnc(S(=O)(=O)N3CCCCC3)s2)c1 | 72.7% (active) |
| O=C(Nc1nc(-c2ccncc2)cs1)C1COc2ccccc2O1 (stereo unspecified) | -37.4% (inactive) |
| COc1c(O)ccc2c1CN1CCc3cc4c(cc3C1C2)OCO4 (stereo unspecified) | 12.4% (inactive) |
| O=c1[nH]c2ccccc2n2c(-c3ccccc3)nnc12 | 37.2% (inactive) |
| O=[N+]([O-])c1c(NCCO)cc(Sc2nc3ccccc3s2)c2nonc12 | -9.49% (inactive) |

| Compound | inhibition |
| --- | --- |
| CCN1CCCC1CNC(=O)c1ccc2c(c1)NC(=O)/C(=C\c1ccccc1F)S2 (stereo unspecified) | -2.12% (inactive) |
| COc1ccc2c(c1)c(=Cc1ccc(N(C)C)cc1)c1cc(-c3ccccc3)[n+](C)n12 | 17.5% (inactive) |
| O=C(Nc1nnc(S(=O)(=O)N2CCCCCC2)s1)c1cccc(Br)c1 | 52.1% (active) |
| Cc1ccc(/C=C/C(=O)Nc2ccc([N+](=O)[O-])c(NC(=O)/C=C/c3ccc(C)o3)c2)o1 | -11.9% (inactive) |
| Cn1c(-c2sccc2OCc2cccc(C(F)(F)F)c2)n[nH]c1=S | 4.08% (inactive) |
| Cc1cccc(C(=O)Nc2nnc(S(=O)(=O)N3CCCCCC3)s2)c1 | 46.7% (inactive) |
| OCCN1CCN(C(=S)c2ccc(-c3ccccc3)cc2)CC1 | -9.62% (inactive) |
| CCOc1ccccc1/C=N/NC(=O)CNC(=O)COc1ccccc1 | 96.9% (active) |
| O=C(CN1CCN(c2ccc(O)cc2)CC1)Nc1cc(S(=O)(=O)N2CCOCC2)ccc1Cl | -6.79% (inactive) |
| O=C1/C(=C\c2ccc([N+](=O)[O-])cc2)CS(=O)(=O)C/C1=C/c1ccc([N+](=O)[O-])cc1 | -19.8% (inactive) |
| CCOC(=O)C1=C(c2ccc(OC)cc2)C(=O)c2ccccc2C1=O | 84.4% (active) |
| Cc1ccc(NC(=O)Cn2sc3ccccc3c2=O)cc1 | 0.47% (inactive) |
| C=CCc1ccccc1OCC(=O)N/N=C/c1ccccc1OCC | 43.3% (inactive) |
| CCN(CC)c1ccc2oc(=O)c(C)nc2c1 | 87.7% (active) |
| O=C(NC1=CC(=O)c2ccccc2C1=O)c1ccccc1 | 48.7% (inactive) |
